An excerpt weighted towards active compounds, which were near 1.2% of everything screened.
Avidin bead fluor – avidin bead compound fluorescence profile | Avidin beads, compound fluorescence 488/530 nm, flow cytometry; hits give high values | fluorescence (KMESF) at 10 µM | 220,000 compounds, 0.38% hits | AID 1775; in the data active means fluorescence above about 47
GSH bead fluor – GSH bead compound fluorescence profile | GSH beads flow cytometry, compound fluorescence 488/530 nm; hits give high values | fluorescence (KMESF) at 10 µM | 190,000 compounds, 0.25% hits | AID 1776; in the data active means fluorescence above about 89;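 further: glutathione beads carrying GST-tagged Bcl family fusion proteins plus one bare bead set; values are compound well signal with DMSO vehicle wells as background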
RGS8-Gao reg – modulates binding of RGS8 to human Galphao; multiplexed bead flow cytometry; actives lie on both sides; response (percent of control binding), % at 10 µM; 220,000 compounds, 0.34% hits; in the data active means response below about 60% or above about 140%; inactive means in between;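 further: Galphao activated as the GDP aluminium fluoride complex binding bead-coupled RGS8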
Target sequence (P09471 whole entry, looked up): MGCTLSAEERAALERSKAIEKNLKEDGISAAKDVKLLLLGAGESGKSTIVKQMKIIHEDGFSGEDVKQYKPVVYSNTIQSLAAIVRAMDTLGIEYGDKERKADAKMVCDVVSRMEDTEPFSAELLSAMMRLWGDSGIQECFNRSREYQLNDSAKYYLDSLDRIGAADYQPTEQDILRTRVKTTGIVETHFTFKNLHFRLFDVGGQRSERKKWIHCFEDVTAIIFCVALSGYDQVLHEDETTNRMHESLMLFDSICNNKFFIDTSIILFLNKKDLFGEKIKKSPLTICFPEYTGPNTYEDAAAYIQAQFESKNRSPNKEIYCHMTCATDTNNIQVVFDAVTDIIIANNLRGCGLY
RGS16-Gao HTS – RGS16-Galphao interaction regulator (human); O15492+P09471; bead-based flow cytometry RGS16-Galphao binding, fluorescence; actives lie on both sides; binding response (% of control), % at 10 µM; 220,000 compounds, 0.38% hits; AID 1441; call rule not given here;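 further: Galphao activated by GDP with aluminum fluoride before binding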
Target sequence (O15492 whole entry, looked up): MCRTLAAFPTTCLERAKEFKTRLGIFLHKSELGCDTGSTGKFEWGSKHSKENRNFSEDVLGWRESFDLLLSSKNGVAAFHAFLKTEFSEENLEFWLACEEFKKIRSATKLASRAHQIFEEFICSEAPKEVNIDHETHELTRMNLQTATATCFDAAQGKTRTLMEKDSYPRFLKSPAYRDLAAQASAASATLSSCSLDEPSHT
Target sequence (P09471 whole entry, looked up): as the sequence (P09471 whole entry, looked up) above
RGS4-Gao reg – human RGS4-Galphao interaction regulation; Multiplexed bead flow cytometry, RGS4-Galphao binding; actives lie on both sides; AID 1415; 220,000 compounds, 0.33% hits; binding response (% of control), % at 10 µM; in the data active means binding response below about 49% or above about 150%; inactive means in between;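 further: fluorescent Galphao activated with aluminum fluoride binding bead-coupled RGS4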
RGS7-Gao reg – human RGS7-Galphao interaction regulation. AID 1439. Multiplexed bead flow cytometry, RGS7-Galphao binding; actives lie on both sides. P09471. binding response (% of control), % at 10 µM. 220,000 compounds, 0.35% hits; in the data active means binding response below about 49% or above about 150%; inconclusive means no clear call, values can overlap the other calls; inactive means in between;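 further: fluorescent Galphao held in activated GDP-AlF4 state binding bead-coupled RGS7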
* hit, by the source's call; ? = inconclusive; . = no result shown; ! = not confirmed by another sample.

SMILES | Avidin bead fluor | GSH bead fluor | RGS8-Gao reg | RGS16-Gao HTS | RGS4-Gao reg | RGS7-Gao reg
Cc1cccc(OCc2nnc(SCC(=O)c3ccccc3)o2)c1 | 64* | 14 | 97.8 | 104.4 | 104.6 | 130.2
Cc1cccc2sc(NC(=O)c3ccc(Cl)s3)nc12 | 7 | 21 | 100.4 | 100.7 | 99.5 | 100.6
COc1ccc(C(=O)CCC(=O)Nc2cccc(Cl)c2)cc1 | 11 | 15 | 99.0 | 100.6 | 98.2 | 94.6
C=CCn1c(SCC(=O)NCc2ccco2)nc2ccccc2c1=O | 10 | 25 | 96.4 | 97.9 | 96.4 | 93.4
CCOc1cc(/C=N\Nc2ccc([N+](=O)[O-])cc2)ccc1OCC(=O)Nc1ccc(C)c(C)c1 | 32 | 16 | 98.5 | 92.7 | 93.5 | 95.2
Cc1cc(C(=O)OCC(=O)NC(C)C)c(C)o1 | 7 | 269* | 102.1 | 100.4 | 101.1 | 101.7
CC1=C(C#N)C(/C=N/OCc2ccc(F)cc2Cl)CC(=O)N1 (stereo not given) | 11 | 19 | 101.9 | 102.1 | 99.9 | 95.6
COC(=O)c1ccc(C2C(Oc3ccccc3)C(=O)N2CCc2ccc(F)cc2)cc1 (stereo not given) | 61* | 17 | 99.6 | 99.5 | 99.9 | 112.3
CC(C)CCN1CC(C(=O)NCCC2=CCCCC2)CC1=O (stereo not given) | 6 | 14 | 104.1 | 102.8 | 101.4 | 99.4
O=c1cc(CN2CCN(c3ccccc3)CC2)c2c(ccc3ccccc32)o1 | 55* | 14 | 97.5 | 95.5 | 100.1 | 108.1
CC(C(=O)NCCC1=CCCCC1)c1ccc([N+](=O)[O-])cc1 (stereo not given) | 11 | 13 | 100.0 | 98.5 | 102.1 | ?
CC1(C)CC(=O)C=C(Nc2ccc(F)cc2F)C1 | 18 | 11 | 103.0 | 109.8 | 104.3 | 105.6
O=C1c2ccccc2NC(c2ccc3c(c2)OCCO3)N1c1ccc2c(c1)OCCO2 (stereo not given) | 8 | 262* | 100.7 | 103.4 | 107.1 | 101.7
O=C(Nc1nnc(CCN2CCCCC2)s1)c1ccccc1Cl | 13 | 10 | 99.8 | 101.5 | 99.3 | 101.4
CCOC(=O)c1ccccc1NC(=O)Cn1cnc2c(nnn2-c2ccc(C)cc2)c1=O | 7 | 18 | 99.8 | 98.7 | 100.7 | 100.2
CSC1=NCCN1C(=O)c1c(-c2c(F)cccc2Cl)noc1C | 5 | . | 102.9 | 101.0 | 99.3 | ?
CC(=O)Nc1ccc(S(=O)(=O)N2CCOCC2)cc1 | 4 | 140* | 94.5 | 87.8 | 77.9 | 79.5
Cc1ccc(S(=O)(=O)Nc2nc(C)cc(NCCN)n2)cc1 | 7 | 279* | 99.1 | 102.8 | 98.5 | 98.9
O=c1c2ccccc2sn1-c1nccs1 | 16 | 9 | 75.4 | 78.2 | 98.3 | 101.0
COc1ccc(-n2c(C)cc(C(=O)CSc3nn4c(=O)c(C(C)(C)C)nnc4s3)c2C)cc1 | 57* | 23 | 103.4 | 109.8 | 103.0 | 112.8
Cc1onc(-c2ccccc2Cl)c1C(=O)OCC(=O)Nc1ccc2c(c1)OCO2 | 7 | 263* | 104.9 | 103.0 | 104.1 | 105.3
NC(=O)C1CCN(C(=O)COc2ccc(Nc3ccccc3)cc2)CC1 | 9 | . | 99.8 | 97.8 | 91.7 | ?
CC(C)C(=O)NC(NC1CCS(=O)(=O)C1)C(Cl)(Cl)Cl (stereo not given) | 14 | 21 | 110.3 | 106.8 | 100.4 | 112.9
Cc1ccn(C(=O)c2ccc(NC(=O)CC(C)C)cc2)n1 | 6 | 15 | 100.8 | 100.6 | 104.2 | 103.2
COc1cc(/C=N\Nc2ccc([N+](=O)[O-])cc2)ccc1OCC(=O)Nc1ccc(C)c(C)c1 | 61* | 13 | 100.2 | 103.4 | 92.3 | 95.1
SMILES | Avidin bead fluor | GSH bead fluor | RGS8-Gao reg | RGS16-Gao HTS | RGS4-Gao reg | RGS7-Gao reg
COc1cc(N2CN=c3s/c(=C\c4ccccn4)c(=O)n3C2)cc(OC)c1OC | 9 | 265* | 102.3 | 107.4 | 109.9 | 106.4
CN1CCN(Cc2cc(=O)oc3ccc(Cl)cc23)CC1 | 8 | 7 | 100.2 | 103.5 | 105.0 | 103.3
O=C(Nc1ccc2c(c1)OCO2)[C@@H]1[C@@H]2C(=O)N(C3CCCCC3)C(=O)[C@@H]2C2c3ccccc3C=CN21 (stereo not given in full) | 8 | 237* | 84.0 | 101.1 | 110.0 | 81.2
O=C(CC1C(=O)NCCN1C(=O)Nc1ccccc1)Nc1ccc2c(c1)OCCO2 (stereo not given) | 60* | 19 | 101.6 | 100.5 | 101.3 | 107.9
C=CCn1c(SCC(=O)c2ccc(O)c(O)c2)nnc1-c1ccccc1OC | 4 | 247* | 68.2 | 52.9 | 56.9 | 54.9
CC(=O)N1c2ccccc2NC2=C(C(=O)CCC2)C1c1cccnc1 (stereo not given) | 49* | 19 | 96.4 | 104.6 | 96.6 | 105.2
CCOC(=O)c1cc(-c2ccc(F)cc2)n(CC(=O)NC(C)CC)c1C (stereo not given) | 33 | 16 | 94.5 | 79.0 | 98.5 | 113.3
CCOC(=O)c1[nH]c2ccc(OC)cc2c1NC(C)=O | 62* | 15 | 100.6 | 101.8 | 106.3 | 120.7
O=C(Nc1nc2c(s1)CCCC2=O)c1cnccn1 | 8 | 269* | 101.5 | 100.7 | 98.9 | 95.6
O=C(Nc1ccccc1)N(C1=NCCC1)c1ccccc1 | 5 | . | 101.2 | 102.8 | 103.8 | ?
NC(N)=NC(N)=Nc1ccc2ccccc2c1 | 6 | 12 | 95.0 | 100.1 | 100.8 | 98.7
CSc1ccc(Cl)c(C(=O)NCc2ccco2)c1 | 3 | 250* | 98.0 | 59.9 | 95.2 | 102.6
CCOC(=O)NC(=O)CSc1nnc(C2CC2)n1Cc1ccco1 | 11 | 17 | 104.2 | 113.0 | 99.4 | 100.7
Clc1ccc(Cl)c2sc(N3CCCC3)nc12 | 16 | 15 | 102.8 | 104.1 | 102.7 | 99.0
CCN1C=C(C(=O)OC)C(c2cccc(OC)c2OC)C(C(=O)OC)=C1 | 7 | 22 | 99.6 | 98.1 | 103.3 | 107.5
COC(=O)c1ccc(NC(=O)c2ccccc2N(C)S(=O)(=O)c2ccccc2)cc1 | 7 | 40 | 97.3 | 90.5 | 91.4 | 94.2
COc1ccc(C(CC(=O)Nc2nccs2)n2cccc2)cc1 (stereo not given) | 49* | 12 | 102.0 | 101.4 | 105.0 | 107.3
Cc1cccc(C)c1OC(=O)CSc1nnc(-c2ccccc2O)o1 | 6 | 7 | 100.8 | 105.0 | 101.7 | 100.5
Cc1c2cc(O)c(=O)cc-2oc2cc(O)c(O)cc12 | 6 | . | 31.4*! | 89.8 | 25.0*! | -4.9*!
CCC(CC)NC(=O)c1ccc2nc[nH]c2c1 | 9 | 262* | 101.6 | 102.3 | 102.7 | 96.2
c1cc(C2CCN(Cc3nc(-c4ccc5c(c4)OCO5)no3)CC2)ccn1 | 3 | 11 | 99.7 | 93.6 | 100.8 | 97.8
COCCN(C(=S)Nc1c(C)cc(C)cc1C)C(C)c1cccs1 (stereo not given) | 8 | 11 | 98.8 | 103.0 | 103.2 | 105.0
Cc1ccc(NC(=O)CN2C(=O)NC(Cc3ccccc3)C2=O)c(Br)c1 (stereo not given) | 11 | 10 | 97.7 | 94.9 | 98.8 | ?
CCOC(=O)N1CCN(C(=O)CSc2ccc3nnc(CCNC(=O)c4ccccc4)n3n2)CC1 | 10 | 15 | 103.3 | 95.2 | 103.2 | ?

From PubChem
